Measurements reported in PubChem BioAssay (NCI).
This is part of a sample that, as a whole, favours compounds with a hit. Of some 83,000 tested, about 20% had one in any assay.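 96-well plates, one dose, 48 hours. Percent growth reported; active if below 10.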 A number with no mark means an inactive call.

The compounds below were run on MDA-MB-468 breast (assay: NCI-60 one-dose screen, 48 h (100 = growth as untreated, 0 = no growth, -100 = all killed)). Details: 10 µM unless noted.
CCOC(=O)C1=C(C)N=C2SC=C(c3ccc(F)cc3)N2[C@H]1c1cn(-c2ccccc2)nc1-c1ccc(Cl)cc1 showed a growth of 91.1%.
O=C(CSc1nc2c(n1Nc1ccccc1)-c1ccccc1SC2)Nc1nccs1 showed a growth of 104%.
Compound COc1ccccc1C1OC2=Nc3cc(C)c(C)cc3NC2C1=O (centres undefined) has a growth of 66.2%.
COc1cccc(-c2nc3occn3c2-c2ccnc(NCCCNS(=O)(=O)c3cccc(F)c3)n2)c1 showed a growth of 65.4%.
